Source: PubChem BioAssay
CYP2C9 activ: CYP2C9 (human) activation. P11712. AID 1024. activation factor at 5 µM. recombinant CYP2C9, luciferin-H conversion, luminescence; hits give high values; factor 1 = untreated enzyme, 0 = blocked. 1.4% of 96,000 active;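 active means activation factor of 2 or more for CYP2C9 at a 5 µM dose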
CYP2C9 inh: human CYP2C9 inhibition | CYP2C9 Supersomes, luciferin-H conversion, luminescence | inhibition, % at 5 µM | 20% of 96,000 active;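 active means blocking of liver enzyme CYP2C9 beyond about 50% at 5 µM, limit read from the data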
PostGolgi yeast: growth inhibition of a yeast mutant, post-Golgi transport screen. post-Golgi transport phenotypic cell assay. inhibition, % at 10 µM. 0.9% of 98,000 active;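 further: yeast cells grown in 1536-well plates; yeast grown about 18 h at 30C before absorbance read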
CYP2C19 act: activators of human cytochrome P450 2C19; 96,000 tested, under 10 active; activation factor at 5 µM; P33261; AID 1025; recombinant CYP2C19, luciferin-H EGE luminescence; hits give high values; 0 = fully inhibited enzyme, 1 = untreated enzyme;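 active means activation factor of at least 2 at 5 µM in the primary screen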
Target sequence (P33261 whole entry, looked up): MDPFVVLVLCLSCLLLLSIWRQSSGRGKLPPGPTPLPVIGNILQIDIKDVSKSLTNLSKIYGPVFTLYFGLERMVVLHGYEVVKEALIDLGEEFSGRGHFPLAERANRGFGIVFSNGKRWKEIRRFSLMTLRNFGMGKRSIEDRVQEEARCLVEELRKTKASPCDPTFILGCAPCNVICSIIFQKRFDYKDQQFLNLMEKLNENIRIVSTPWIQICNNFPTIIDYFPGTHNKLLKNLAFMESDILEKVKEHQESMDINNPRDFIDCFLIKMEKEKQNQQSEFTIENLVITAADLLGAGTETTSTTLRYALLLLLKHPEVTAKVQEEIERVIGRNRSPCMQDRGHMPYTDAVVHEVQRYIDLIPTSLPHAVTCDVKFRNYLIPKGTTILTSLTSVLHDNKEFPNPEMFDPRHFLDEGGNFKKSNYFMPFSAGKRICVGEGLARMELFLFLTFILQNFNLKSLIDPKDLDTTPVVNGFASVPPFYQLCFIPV
CYP2C19 inh: human CYP2C19 inhibition | 21% of 96,000 active | CYP2C19 Supersomes, luciferin-H EGE luminescence, 30 min | inhibition, % at 5 µM;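 active means CYP2C19 inhibition above a set limit at 5 µM in the primary screen, cut at about 50% in these data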
PostGolgi ctrl: yeast control strain growth, post-Golgi counter-screen. efflux-deficient yeast background strain, growth absorbance A615, 16 h. inhibition, % at 10 µM. 5% of 98,000 active. AID 738
Each line names hits and unclear results; the compound was inactive in the other large screens. Compounds with a hit are over-represented: about 32% of the library has one in this group of screens. Unless noted, no stated cut-off is given here; in the data, active means inhibition above about 30%; inactive means the rest.

COC(=O)c1cn(-c2ccc(Cl)cc2)c(=O)c2ccccc12	CYP2C9 inh 74, CYP2C19 inh 69
CCc1nc(SCC(=O)NCc2ccco2)c2c(=O)n(C)c(=O)n(C)c2n1	none
O=C(CCN1C(=O)/C(=C/C=C/c2ccccc2)SC1=S)Nc1nccs1	none
CN(C)C(=O)NC(Nc1ccc(Cl)cc1Cl)C(Cl)(Cl)Cl (configuration not stated)	CYP2C9 inh 65.0, CYP2C19 inh 86.7
CC(OC(=O)c1nsc(Cl)c1Cl)C(=O)NCc1ccco1 (configuration not stated)	CYP2C9 inh 56.2, CYP2C19 inh 66.6
N#Cc1c(NC(=O)CSCC(=O)O)sc2c1CCCC2	none
COc1ccc(N2CCN(C(=O)CSc3nnc4c(C)cc5ccc(C)c(C)c5n34)CC2)cc1	none
O=C(COC(=O)[C@H](Cc1ccccc1)NC(=O)c1ccco1)NCc1ccccc1	CYP2C9 inh 90.6, CYP2C19 inh 70.9
O=C(NC1CC2CCC1C2)c1ccc(CN2CCOCC2)cc1 (configuration not stated)	none
COc1cccc2[nH]c3c(N4CCN(Cc5ccc6c(c5)OCO6)CC4)ncnc3c12	CYP2C9 inh 84.8, CYP2C19 inh 93.6
COc1cc2c(cc1OC)C1=NC(=O)CN1C(SCc1ccccc1)=N2	none
Fc1ccc(CN2CCCCCCC2)cc1F	none
COC(=O)c1sc(NC(=O)C2CCCO2)c(C(=O)OC)c1C (configuration not stated)	CYP2C19 inh 51
O=c1[nH]c(CSc2nnc(NCCCN3CCOCC3)s2)nc2cc(Cl)ccc12	none
COc1ccc(CNC(=O)C2CCN(c3nccs3)CC2)cc1	none
CCOC(=O)c1c(C)[nH]c(C(=O)COC(=O)c2oc3ccc(OC)cc3c2C)c1C	none
O=C(c1ncc[nH]1)c1ccccc1C(=O)N1CCOCC1	PostGolgi ctrl 33
COc1ccc(S(=O)(=O)N2N=C(C)Oc3ccccc3C2=O)cc1	CYP2C19 inh 64.8
COc1cc(OC)c(S(=O)(=O)NCc2ccco2)cc1S(=O)(=O)NCc1ccco1	none
CCOC(=O)c1cc2sccc2n1CC(=O)c1ccc2c(c1)OCCO2	CYP2C9 inh 96, CYP2C19 inh 93
Cc1cccc(NC(=O)CC2SC(=NC3CCCCC3)NC2=O)c1 (configuration not stated)	CYP2C9 inh 65.8
CCOC(=O)CN1N=C(/C=C/c2ccc(C)cc2)CCC1=O	none
Cc1ccc(S(=O)(=O)C(CCC(=O)N2CCOCC2)S(=O)(=O)c2ccc(C)cc2)cc1	none
O=C(Cc1cccc2ccccc12)N/N=C/c1ccc(Sc2cccc3cccnc23)o1	CYP2C9 inh 82, CYP2C19 inh 53
NCCCCCc1nnc(SCc2cccc(Cl)c2)o1	CYP2C19 inh 65
COc1ccccc1OCc1ccc(C(=O)N(C)C)o1	none
CCCNC(=O)NC1C(NC(=O)NCCC)N(C)C(=O)N1C (configuration not stated)	none
O=C(Oc1ccc(-c2ccccc2)cc1)N1CCOCC1	none
CCCN(CCC)CCCNC(=O)CC1Nc2ccccc2NC1=O (configuration not stated)	none
CCCS(=O)(=O)N1CCCC(C(=O)NC2CCCC(C)C2C)C1 (configuration not stated)	CYP2C19 inh 56
O=C(c1oc(=O)c2ccccc2c1-c1ccccc1)N1CCOCC1	none
CC12CC3CC(C)(C1)CC(C(=O)Nc1nn[nH]n1)(C3)C2	none
Cc1ccc(N(CN2CCCC2=O)C(=O)c2ccc(OC(C)C)cc2)cc1	PostGolgi ctrl 31.8
CCCCNC(=O)COC(=O)c1cc2c(C)nn(-c3ccccc3)c2s1	CYP2C9 inh 78, CYP2C19 inh 51
Cc1ccc2c(c1)N(C(C)C(=O)NCCc1ccccc1)C(=O)CO2 (configuration not stated)	CYP2C19 inh 97
O=[N+]([O-])c1cc(S(=O)(=O)Nc2cccc(C(F)(F)F)c2)ccc1-n1nnc2ccccc21	CYP2C9 inh 98, CYP2C19 inh 93
CCOc1cccc(C(=O)Nc2ccccc2N2CCN(C(=O)C(C)C)CC2)c1	CYP2C9 inh 94, CYP2C19 inh 77
CSc1cc(-c2ccccc2)n(Cc2ccccc2Cl)c(=O)c1C#N	CYP2C9 inh 61
Cc1ccc(SCC(=O)NCCN2C(=O)CSC2=O)cc1C	CYP2C19 inh 97
O=C(CCn1nnc(-c2cccs2)n1)NCc1ccccc1Cl	CYP2C9 inh 65
O=C(CN(c1ccccc1)S(=O)(=O)c1ccc(F)cc1)N1CCCCCC1	none
COc1ccc(C(O)c2nccn2Cc2ccccc2)cc1OC (configuration not stated)	none
O=C(CSc1nc2cc(Cl)ccc2s1)c1ccco1	CYP2C19 inh 89
CCOC(=O)c1c(N)sc(C(=O)N2CCCC2)c1C	none
COc1ccc(C(=O)NC2(C(F)(F)F)C(=O)N(Cc3ccco3)C3=C2C(=O)CC(C)(C)C3)cc1OC (configuration not stated)	none
COc1ccc(C2N(C(=O)c3ccccc3)CCN2C(=O)c2ccc(C)cc2)cc1 (configuration not stated)	none
CCN(CC)C(=O)C(=O)N/N=C/c1cccc(Br)c1	none
Cc1ccc(S(=O)(=O)N(CC(=O)NC2CCCCCC2)c2ccccc2F)cc1	none
C=CCc1cccc(/C=N/c2ncccc2O)c1O	none
CCCNc1nc(-c2ccccc2)c(C(=O)OCC)cc1C#N	CYP2C9 inh 57
COc1ccc(Cl)cc1N(CC(=O)Nc1ccc2c(c1)OCO2)S(C)(=O)=O	CYP2C9 inh 85.9, CYP2C19 inh 94.9
C=CCSc1nc2sc(-c3ccccc3)cc2c(=O)n1N	CYP2C9 inh 50
COCCCn1c(-c2ccco2)nc2ccccc2c1=O	none
Cc1nc(S(=O)(=O)c2ccc(Cl)cc2)c(NCc2ccccc2)o1	none
Cc1ccc(C2=NN(S(C)(=O)=O)C(c3cccs3)C2)cc1 (configuration not stated)	CYP2C19 inh 99
CC(=O)c1nn(-c2cccc(Br)c2)cc1C(=O)c1ccc(C)cc1	CYP2C9 inh 61
CCCCOC(=O)Nc1ccc(C(N)=O)cc1	none
CCN=C1SC(C(=O)Nc2ccc(Cl)c(Cl)c2)CC(=O)N1CC (configuration not stated)	none
Cc1ccc(/C=C/C2=NN(Cc3ccc(Cl)c(Cl)c3)C(=O)CC2)cc1	PostGolgi ctrl 44
COC(=O)c1cccc(NC(=O)C2C3CCC(C3)C2C(=O)O)c1 (configuration not stated)	none
CC(C)CNC(=O)CCc1c[nH]c2ccccc12	CYP2C19 inh 84
Cc1cc(C)n(Cc2ccc(NC(=O)c3nn(C)cc3[N+](=O)[O-])cc2)n1	none
